Measurements as given in the supplement of paper PMC5662767.
Counter-ions that a name gives are not always drawn.

Tested on: Drosophila S2 cl14 SmoIP sensor cells
Test: normalized SmoIP GFP fluorescence (untreated unstimulated = 0%, untreated Hh-stimulated = 100%); higher = more Smo activation sensor fluorescence
Details: compound concentration: 2 uM, 24 h
[1] = stimulation: Hh conditioned medium (+Hh)
[2] = stimulation: mock conditioned medium (-Hh)
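Further: flow cytometry read-out as median GFP intensity of gated cells, compounds added 30 min before Hh-conditioned or mock medium, mock-treated cells serving as unstimulated baseline.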

Structure (SMILES) | normalized SmoIP GFP fluorescence [1] [%] | normalized SmoIP GFP fluorescence [2] [%]
Cc1ccc(Nc2nccc(N(C)c3ccc4c(C)n(C)nc4c3)n2)cc1S(N)(=O)=O [pazopanib] | 107 | 1.95
CNC(=O)c1cccc(-c2ccc3c(N4CCOC[C@@H]4C)nc(N4CCOC[C@@H]4C)nc3n2)c1 | 65.7 | -4.47
COc1cc2ncnc(Sc3nnc(C)s3)c2cc1OC [sklb1002] | 107 | -0.491
CC(C)(O)[C@H]1CC[C@@](C)([C@H]2[C@@H](O)C[C@@]3(C)[C@@H]4C[C@H](O[C@@H]5O[C@H](CO)[C@@H](O)[C@H](O)[C@H]5O)[C@H]5C(C)(C)[C@@H](O[C@@H]6OC[C@@H](O)[C@H](O)[C@H]6O)CC[C@@]56C[C@@]46CC[C@]23C)O1 [astragaloside-a] | 120 | -16.8
CCc1ccc(OCc2ccccc2C(=O)Nc2ccc3nc(C)cc(N)c3c2)cc1 | 164 | 14.4
O=C(O)CCc1ccc(NCc2cccc(Oc3ccccc3)c2)cc1 | 105 | -2.19
Cc1ccc(C(=O)Nc2cccc(C(F)(F)F)c2)cc1Nc1nc(-c2cccnc2)nc2c1cnn2C | 140 | -9.04
CC(C)C[C@@H](C=O)NC(=O)[C@H](CC(C)C)NC(=O)[C@H](CC(C)C)NC(=O)OCc1ccccc1 | 112 | 11.3
Cc1cc(OCCCS(C)(=O)=O)cc(C)c1-c1cccc(COc2ccc3c(c2)OC[C@H]3CC(=O)O)c1 | 120 | -6.79
C/C=C1\[C@H]2C=C(C)C[C@]1(N)c1ccc(=O)[nH]c1C2 [(-)-Huperzine-A] | 139 | -7.42
COc1cc(Nc2ncc(F)c(Nc3ccc4c(n3)NC(=O)C(C)(C)O4)n2)cc(OC)c1OC | 112 | -1.11
CC(=O)O[C@]1(C(C)=O)CC[C@H]2[C@@H]3C=C(C)C4=CC(=O)CC[C@]4(C)[C@H]3CC[C@@]21C [Megestrol-Acetate] | 106 | -0.804
CCOC(=O)[C@H](CCc1ccccc1)N[C@@H](C)C(=O)N1Cc2cc(OC)c(OC)cc2C[C@H]1C(=O)O [moexipril-hydrochloride] | 126 | 3.4
O=c1ncccn1[C@@H]1O[C@H](CO)[C@@H](O)[C@H]1O [zebularine] | 108 | -3.16
CNC(CC(=O)O)C(=O)O (stereo not drawn) [nmda-n-methyl-d-aspartic-acid] | 101 | -3.16
Cn1cc(CNCC2CCN(c3ncc(C(=O)NO)cn3)CC2)c2ccccc21 | 268 | 60.6

Structure (SMILES) | normalized SmoIP GFP fluorescence [1] [%] | normalized SmoIP GFP fluorescence [2] [%]
C[C@@H]1CCN(C(=O)CC#N)C[C@@H]1N(C)c1ncnc2[nH]ccc12 | 105 | -0.889
CC(C)c1cc(-c2ccc(F)c3ccccc23)nc(N)n1 | 144 | -7.78
Cc1ccccc1-n1c(Cn2nc(-c3cccc(O)c3)c3c(N)ncnc32)nc2cccc(C)c2c1=O | 101 | -5.98
CN(C)Cc1c(C(=O)NCCOc2ccc(C(=O)NO)cc2)oc2ccccc12 | 211 | 35.2
C[C@H](Nc1ncnc2nc[nH]c12)c1cc2cccc(Cl)c2c(=O)n1-c1ccccc1 | 98 | -4.24
COc1cc2nc(N3CCCN(C)CC3)nc(NC3CCN(Cc4ccccc4)CC3)c2cc1OC | 109 | 1.61
COc1cc(OC)c2c(=O)[nH]c(-c3cc(C)c(OCCO)c(C)c3)nc2c1 | 112 | -3.16
CC(=O)N1CCN(CCOc2ccc(C3CCN(C4=Nn5c(nnc5C(F)(F)F)CC4)CC3)cc2)CC1 | 192 | 15
CCC(=O)Nc1cccc(Oc2nc(Nc3ccc(N4CCN(C)CC4)cc3OC)ncc2Cl)c1 | 73.7 | -6.51
NC(=O)c1cnc(N[C@@H]2CCCC[C@@H]2N)nc1Nc1cccc(-n2nccn2)c1 | 166 | 24.4
CCCCc1nc2cc(/C=C/C(=O)NO)ccc2n1CCN(CC)CC | 208 | 34.2
CC(=O)c1c(C)c2cnc(Nc3ccc(N4CCNCC4)cn3)nc2n(C2CCCC2)c1=O | 150 | 3.72
O=C(O)C(Cc1ccccc1[N+](=O)[O-])=NNc1nc(-c2ccc(Cl)c(Cl)c2)cs1 (mixture of isomers) | 127 | 46.7
CN(C)CCN(Cc1ccccc1)c1ccccn1 [tripelennamine-hydrochloride] | 112 | -3.9
CC(C)(C)OC(=O)N[C@H]1CCCCC/C=C\[C@@H]2C[C@@]2(C(=O)NS(=O)(=O)C2CC2)NC(=O)[C@@H]2C[C@@H](OC(=O)N3Cc4cccc(F)c4C3)CN2C1=O [Danoprevir] | 111 | 13
